Experimental data reported in ChEMBL document CHEMBL3433997, “St. Jude Leishmania screening dataset” (2016).
Where “and” joins values, the source holds several entries; their conditions need not be identical. Equal values may be shown once.

Experiments:
Format in all cases: functional
[1] = target: Solute carrier family 2, facilitated glucose transporter member 1 (Homo sapiens) (UniProt P11166); test: ST_JUDE_LEISH: Cytotoxicity at 2uM final concentration against transgenic Leishmania Mexicana promastigotes LmGLUT1 that are glucose transport deficient and complemented with the human glucose transporter GLUT1. Activity is measured by DNA content using SYBR green in vitro
[2] = target: Hexose transporter 1 (Plasmodium falciparum) (UniProt O97467); test: ST_JUDE_LEISH: Cytotoxicity at 2uM final concentration against transgenic Leishmania Mexicana promastigotes LmPfHT that are glucose transport deficient and complemented with the Plasmodium falciparum hexose transporter. Activity is measured by DNA content using SYBR green in vitro
[3] = target: Glucose transporter (Leishmania mexicana) (UniProt O61059); test: ST_JUDE_LEISH: Cytotoxicity at 2uM final concentration against transgenic Leishmania Mexicana promastigotes LmGT2 that are glucose transport deficient and complemented with the L. Mexicana glucose transporter 2. Activity is measured by DNA content using SYBR green in vitro

Chain of Solute carrier family 2, facilitated glucose transporter member 1 (Homo sapiens) (P11166 whole entry): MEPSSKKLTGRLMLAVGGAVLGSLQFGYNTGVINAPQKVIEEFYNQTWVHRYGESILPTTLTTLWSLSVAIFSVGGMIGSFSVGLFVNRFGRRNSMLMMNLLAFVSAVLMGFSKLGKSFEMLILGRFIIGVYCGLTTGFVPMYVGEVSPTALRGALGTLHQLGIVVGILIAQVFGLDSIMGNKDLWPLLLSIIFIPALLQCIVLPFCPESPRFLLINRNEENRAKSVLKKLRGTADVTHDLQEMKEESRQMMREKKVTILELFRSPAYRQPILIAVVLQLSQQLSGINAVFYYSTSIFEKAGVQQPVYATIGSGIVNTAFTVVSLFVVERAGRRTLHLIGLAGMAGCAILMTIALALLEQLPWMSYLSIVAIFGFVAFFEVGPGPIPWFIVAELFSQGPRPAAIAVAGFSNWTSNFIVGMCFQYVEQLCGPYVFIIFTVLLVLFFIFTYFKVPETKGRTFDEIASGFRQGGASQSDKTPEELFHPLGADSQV

Structure (SMILES)	inhibition [1]	inhibition [2]	inhibition [3]
COc1ccc(CNC2CCN(C)CC2)cc1-c1ccc(S(=O)(=O)NCCc2ccccn2)c(F)c1	3.16%	2.16%	4.77%
COc1ccc(NC(=O)C2CCN(CCCCCNC(=O)/C=C/c3ccc(Cl)c(Cl)c3)CC2)cc1	2.19%	2.22%	2.85%
Oc1ccc(CCNc2nc(NCc3ccccc3-c3ccc(C(F)(F)F)cc3)nc(NC3CCNCC3)n2)cc1	1.32%	0.48%	0.66%
COc1ccc2nccc([C@@H](O)CN3CCC(NC(=O)Cc4ccc(Br)c5ccccc45)CC3)c2c1	3.72%	3.24%	1.16%
O=S(=O)(c1ccc2cc[nH]c2c1)N1CCC[C@@H]1CCN1CCC(c2c[nH]c3cnccc23)CC1	3.4%	2.78%	2.1%
Cc1cc2ncn(-c3nccc(NCc4cccnc4)n3)c2cc1C	4.32%	4.68%	2.17%
Oc1ccc(CCNc2nc(NCCCOc3ccccc3-c3cccnc3)nc(N3CCNCC3)n2)cc1	5.04%	7.86%	5.99%
CC(C)N1CCC(N(Cc2ccc(-c3ccc(C(F)(F)F)cc3)cc2)C(=O)CCCn2c(CCc3cccc(F)c3F)nc(=O)c3ccccc32)CC1	5.92%	3.92%	6.72%
CCN(CC)S(=O)(=O)c1ccc(C(C)NC(=O)c2ccccc2COc2ccccc2)cc1 (stereo not drawn)	6.67%	5.1%	5.03%
CN(Cc1cnc2nc(N)nc(N)c2n1)c1ccc(C(=O)N[C@@H](CCC(=O)O)C(=O)O)cc1	3.29% and 4.83% and 0.58%	2.33% and 2.91% and 0.06%	-0.37% and 1.34% and 3.42%
Nc1ncc(-c2ccc(F)cc2)cc1-c1nc2ccc(Cl)cc2[nH]1	4.48%	5.54%	2.11%
CNC(=O)c1ccc(/C=C/C(=O)N2CCc3ccc(-c4ccccc4)cc3C2c2cccc(C(F)(F)F)c2)cc1 (stereo not drawn)	2.29%	-0.01%	0.99%
COc1cc2nc(SCC(C)C)n(CCCn3ccnc3)c(=N)c2cc1OC	3.51%	6.49%	3.6%
COc1ccc(C=NN=c2cc(C)[nH]c3ccccc23)cc1OC	7.8%	9.53%	2.8%
Fc1ccc(C=NNc2nc3ccccc3[nH]2)cc1	16.4%	13.1%	12.1%
CN(C)CCNc1nccc(N2CCc3ncnc(Nc4ccc(OCc5cccc(F)c5)c(Cl)c4)c3C2)n1	20%	28.4%	3.49%
CC(C)CCN1C(=O)C(NC(=O)Oc2ccccc2)C(=O)N(CC23CC4CC(CC(C4)C2)C3)c2ccccc21 (stereo not drawn)	-1.21%	-2.53%	-2.02%
CN1CCN(CCCN(C(=O)Nc2cc(C(F)(F)F)cc(C(F)(F)F)c2)c2ccccc2Cc2ccccc2)CC1	0.6%	0.83%	-8.69%
CCN(CC)c1ccc2nc(N)nc(N)c2c1Cl	5.94%	6.11%	4.52%
O=C(NC(Nc1ccc([N+](=O)[O-])cc1)C(Cl)(Cl)Cl)c1ccc(Cl)cc1 (stereo not drawn)	0.96%	-3.03%	-2.78%
Cc1cc(CN2CC[C@H](NC(=O)c3ccc(Cl)c(Cl)c3)C2)ccc1OC1CCN(Cc2ccccc2)CC1	11%	8.06%	8.04%
Cc1cc(C)c(S(=O)(=O)N2CCCCC(c3cccc(C(F)(F)F)c3)=N2)c(C)c1	1.84%	1.41%	1.47%
Cc1ccc(N(CCC(=N)N)Cc2ccccc2)cc1	8.97%	3.59%	4.68%
COc1cccc2c(C)cc(NCc3ccc(Cl)cc3)nc12	4.96%	4.71%	3.54%

Structure (SMILES)	inhibition [1]	inhibition [2]	inhibition [3]
COc1cc(Nc2ncc3c(C)nc(-c4cccc(Nc5ccc(CN6CCS(=O)(=O)CC6)cc5)c4)n3n2)cc(OC)c1OC	14%	5.79%	3.49%
Cc1ccccc1C1CCN(C2CCC(NC(=O)/C=C/c3cc(F)cc(F)c3)CC2)CC1 (stereo not drawn)	-1.34%	-0.51%	-1.77%
COc1ccc2c(=NN=Cc3ccccc3)cc(C)[nH]c2c1	12.1%	11.5%	8.31%
CC(C)c1ccc(OCC(O)CN(C)C(C)C(O)c2ccccc2)c(Br)c1 (stereo not drawn)	5.55%	12.5%	10.4%
COc1ccc(C(=O)NCc2ccccc2-c2ccc(C(C)(C)C)cc2)cc1O	3.25%	5.39%	1.49%
O=C(Nc1ccccc1Oc1ccccc1)NC1CCN(c2ccnc3cc(Cl)ccc23)C1 (stereo not drawn)	3.65%	4.63%	3.25%
O=c1cc(NCCCNCc2scc3c(Cl)cc(C(F)(F)F)nc23)[nH]c2ccccc12	2.13%	2.43%	3.05%
COc1cc(-c2nc3ccc(N4CCN(C)CC4)cc3[nH]2)cc(OC)c1OC	2.08%	2.62%	4.21%
Cc1noc(C)c1-c1cccc(CNCc2ccc(-c3ccc(-c4nc5cc(F)ccc5[nH]4)cc3)cc2)c1	8.14%	6.89%	3.46%
O=C(Nc1cccc(CN2CCCN(Cc3ccc(F)cc3)CC2)c1)c1cc2ccccc2s1	-2.26%	-1.55%	-0.88%
COc1cccc(C(=O)NCc2nnc(S)n2-c2ccc(Cl)c(Cl)c2)c1	-0.13%	0.68%	-0.3%
Cc1ccccc1OCC(O)CNC1CCC(NCC(O)COc2ccccc2C)CC1 (stereo not drawn)	10.2%	10.5%	5.8%
CCOc1cc(CC)ccc1C1CCN(CCN2CCC(NC(=O)c3ccc(-c4ccc(C(C)=O)cc4)cc3)CC2)CC1	1.17%	1.9%	1.24%
COc1ccc(NC(=O)Nc2ccc(Nc3nc(C)cc(N(C)C)n3)cc2)cc1	2.57%	3.61%	4.41%
Cc1ccc2nc(C)n(C3CCN(C(=O)Cc4ccccc4C)CC3)c2c1	5.4%	8.18%	4.9%
Cc1noc(C)c1-c1cccc(CNCc2cccc(-c3ccc(-c4nc5ccccc5[nH]4)cc3)c2)c1	0.58%	-1.28%	-1.53%
CCC(C)NS(=O)(=O)c1ccc2nc(Nc3ccc(C)c(Cl)c3)n(C3CCCCC3)c2c1 (stereo not drawn)	5.56%	5.72%	4.46%
c1ccc(-c2nc3ccccc3[nH]2)c(Nc2ccnc3cc(-c4nccs4)ccc23)c1	4.76%	0.91%	0.58%
CNCCNCc1ccc(-c2ccc(-c3nc4cccc(C)c4[nH]3)s2)cc1	2.93%	2.48%	3.92%
NC(=O)c1cccc(C(=O)Nc2cccc(-c3cccc(-c4nc5ccccc5[nH]4)c3)c2)c1	5.87%	5.18%	4.03%
c1ccc2c(c1)cc(CNCCCN1CCN(CCCNCc3cc4ccccc4c4ccccc34)CC1)c1ccccc12	-0.37%	0.84%	-0.41%
COc1cc(C(=O)NC2CCN(Cc3ccccc3)CC2)ccc1-c1nc2cc(Cl)c(Cl)cc2[nH]1	0.11%	1.66%	0.13%
CCCOc1ccc(N2C(N)=NC(N)=NC2(C)C)cc1	3.43%	1.16%	2.09%
O=C(NC1CC1)c1cnc(N2CCC(Cc3ccccc3)CC2)c(Cl)c1	0.75%	-0.08%	-0.03%

Structure (SMILES)	inhibition [1]	inhibition [2]	inhibition [3]
Oc1ccc(CN2Cc3ccccc3OC3(CCN(Cc4c[nH]c5cnccc45)CC3)C2)cc1	-0.29%	-0.21%	-3.09%
CCC(C)C(COC(=O)c1cc(OC)c(OC)c(OC)c1)N(C)CCN(C)C(COC(=O)c1cc(OC)c(OC)c(OC)c1)C(C)CC (stereo not drawn)	1.76%	1.28%	-0.47%
O=C(NC1CCN(CC2(c3ccc(Cl)cc3)CCCCC2)CC1)c1cc[nH]n1	3.86%	2.9%	3.61%
Cc1nc(N)nc(N)c1-c1ccc2ccccc2c1	-1.96%	-1.02%	-2.1%
Cc1nc(C)c(-c2ccc(Oc3ccc([S+](C)[O-])cc3)cc2)c(O)c1Br (stereo not drawn)	3.66%	3.7%	3.99%
Cc1c(S(=O)(=O)Nc2ccc3nccc(N4CC(C)NC(C)C4)c3c2)sc2ccc(Cl)cc12 (stereo not drawn)	5.22%	6.03%	3.81%
COc1cccc(-c2cnc(N)c(-c3nc4ccc(F)cc4[nH]3)c2)c1	5.87%	7.53%	4.49%
CCOC(=O)C(C)(C)Oc1ccc(C(=C2CC(C)(C)CC(C)(C)C2)c2ccc(O)cc2)cc1	4.11%	2.31%	3.56%
O=C(Nc1cccc(-c2nn3ncccc3c2-c2ccnc(Nc3cccnc3)n2)c1)c1c(F)cccc1F	1.51%	3.78%	2.21%
O=C(NC1CC1)c1ccc(N2CCC(COc3cccc(F)c3)CC2)nc1	5.26%	4.16%	6.94%
CC(=O)Nc1cccc(Nc2nccc(Nc3ccc(Oc4ccccc4)cc3)n2)c1	1.64%	2.76%	-0.82%
COc1ccc2nccc([C@@H](O)CN3CCC(NC(=O)C(c4ccccc4C)N4CCC(Cc5ccccc5)CC4)CC3)c2c1 (stereo partly drawn)	1.73%	1.16%	2.38%
CC1(C)NC(N)=NC(=N)N1OCCCc1cccc(C(F)(F)F)c1	-0.43%	-0.35%	1.25%
COc1ccc2cc(-c3nc(-c4c(Cl)cccc4Cl)[nH]c3-c3ccnc(NCCC4CCCN4C)c3)ccc2c1 (stereo not drawn)	29.7%	12.8%	8.98%
CS(=O)(=O)c1cccc(-c2ccc3oc(C(N)=O)c(NC(=O)c4cccs4)c3c2)c1	7.71%	6.5%	5.71%
Cc1cc(N[C@@H](Cc2ccccc2)C(=O)Nc2ccccc2)nc(NCCc2cccs2)n1	4.14%	2.39%	1%
Cc1cc(N[C@@H](Cc2ccccc2)C(=O)Nc2ccccc2)nc(NCCN2CCCC2)n1	-2.01%	-2.84%	-2.29%
COc1ccc(N2CCN(c3nc(Nc4ccc(NC(C)=O)cc4)nc(N4CCCC4)n3)CC2)cc1	0.68%	1.16%	5.96%
CN(C)Cc1cccc(-c2ccc(NC(=O)c3ccc4c(=O)n(C5CCCCC5)cnc4c3)cc2)c1	76%	80.4%	79.8%
Cc1cccc2nc(-c3cccc(-c4ccc(NC(=O)C(C)CN(C)C)cc4)c3)[nH]c12 (stereo not drawn)	-2.74%	0.04%	-1.14%
CN(C)c1ccc(-c2csc(C(=O)NCC3CCN(Cc4ccc(C(C)(C)C)cc4)C3)c2)cc1 (stereo not drawn)	-1.07%	-1.85%	-1.57%
CCN(CCCN1CCCCC1)c1cc(C)nc(Nc2cc(C(F)(F)F)ccc2C)n1	-1.35%	0.37%	0%
O=C(Nc1cccc(N2CCC(NCCCn3ccnc3)CC2)c1)c1cccc(C(F)(F)F)c1	0.98%	-0.71%	3.8%
